Molecules are shown by their SMILES. Calls of active or inactive are those of the source.

Assay [1] concerns Plasmodium falciparum Sir2 (PF13_0152, Sir2A). Description: Plasmodium falciparum Sir2A binding compounds – biochemical, small-molecule microarray, 635 nm fluorescence, primary screen (AID 1098).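 Further: score merges spot fluorescence intensity with its signal-to-noise ratio.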 The settings on record: fluorescence 635 nm, higher = more signal.
A short description of assay [2]: probe aDKK1 binding to arrayed compounds – biochemical, biotinylated probe, 635/667 nm fluorescence, primary screen (AID 1099).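 Further: score merges 667nm spot fluorescence with signal to noise across triplicate slides.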 Particulars: small-molecule microarray, higher = more signal.
The nature of assay [3]: probe aCHRDL2 binding to arrayed compounds – biochemical, biotinylated probe, 635/667 nm fluorescence, primary screen (AID 1100). The settings on record: small-molecule microarray, higher = more signal.
A short description of assay [4]: change in splice reporter luminescence, either direction, cell-based, HEK293, spliceosome inhibition project, primary screen (AID 1101).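 Further: HEK293 cells carrying a splicing-competent luciferase reporter gene; test concentration not given here.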 The settings on record: HEK293 splicing luciferase reporter, 24 h, higher = more signal, called active from +8 up or from −8 down.
Assay [5] addresses Fibroblast growth factor 10 (Homo sapiens) (UniProt O15520). Description: compounds binding fibroblast growth factor 10 – biochemical, small-molecule microarray, 635 nm fluorescence, primary screen (AID 1102). Particulars: FGF10 binding, fluorescence 635 nm, higher = more signal.
The subject of assay [6] is glycogen synthase kinase-3 (GSK3A per assay name; protocol says GSK3B). The assay is described as follows: compounds binding glycogen synthase kinase-3 – biochemical, small-molecule microarray, 635 nm fluorescence, GSK3A, primary screen (AID 1103). Further: the record names both GSK3A and GSK3B. Particulars: fluorescence 635 nm, higher = more signal.
In assay [7] the target is Epidermal growth factor receptor (Homo sapiens) (UniProt P00533). Description: compounds binding epidermal growth factor receptor – biochemical, small-molecule microarray, 635 nm fluorescence, primary screen (AID 1104).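 Further: score merges 667 nm emission intensity with spot signal to noise over triplicate slides.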 The settings on record: EGFR binding, higher = more signal.
Sequence of Epidermal growth factor receptor (Homo sapiens) (P00533 whole entry, looked up): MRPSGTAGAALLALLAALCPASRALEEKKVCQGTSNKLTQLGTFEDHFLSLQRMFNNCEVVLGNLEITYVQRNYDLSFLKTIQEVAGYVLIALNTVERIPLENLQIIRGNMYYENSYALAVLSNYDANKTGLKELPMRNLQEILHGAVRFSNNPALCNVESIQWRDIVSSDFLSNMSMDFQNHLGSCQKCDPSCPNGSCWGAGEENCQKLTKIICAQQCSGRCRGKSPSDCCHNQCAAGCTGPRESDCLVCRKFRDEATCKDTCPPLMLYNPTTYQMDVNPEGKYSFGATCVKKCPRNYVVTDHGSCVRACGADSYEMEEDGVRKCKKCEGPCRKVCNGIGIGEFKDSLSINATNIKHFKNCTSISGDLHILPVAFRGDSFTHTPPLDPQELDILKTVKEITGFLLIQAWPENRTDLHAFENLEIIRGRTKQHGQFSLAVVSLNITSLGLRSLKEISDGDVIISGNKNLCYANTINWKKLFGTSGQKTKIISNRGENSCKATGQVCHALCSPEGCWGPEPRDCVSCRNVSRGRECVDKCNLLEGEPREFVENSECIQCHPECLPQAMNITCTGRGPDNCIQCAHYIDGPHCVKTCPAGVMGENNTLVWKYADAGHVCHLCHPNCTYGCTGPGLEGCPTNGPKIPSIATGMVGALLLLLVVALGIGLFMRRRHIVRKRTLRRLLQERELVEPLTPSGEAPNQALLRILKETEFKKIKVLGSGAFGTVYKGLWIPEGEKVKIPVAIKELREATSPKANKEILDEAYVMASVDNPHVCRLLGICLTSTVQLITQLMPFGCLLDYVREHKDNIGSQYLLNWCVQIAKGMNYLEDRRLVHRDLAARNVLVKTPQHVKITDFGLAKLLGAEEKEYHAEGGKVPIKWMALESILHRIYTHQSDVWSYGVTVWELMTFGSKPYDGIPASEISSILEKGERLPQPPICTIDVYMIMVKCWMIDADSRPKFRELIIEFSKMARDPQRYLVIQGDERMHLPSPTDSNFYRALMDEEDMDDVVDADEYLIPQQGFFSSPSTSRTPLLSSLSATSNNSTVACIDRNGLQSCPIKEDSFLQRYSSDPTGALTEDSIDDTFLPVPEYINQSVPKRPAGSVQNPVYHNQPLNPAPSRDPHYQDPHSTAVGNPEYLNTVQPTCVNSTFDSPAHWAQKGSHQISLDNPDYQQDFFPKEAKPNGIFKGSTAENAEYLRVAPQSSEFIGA
Assay [8] has as its target Follistatin-related protein 3 (Homo sapiens) (UniProt O95633). The assay is described as follows: compounds binding follistatin-related protein 3 – biochemical, small-molecule microarray, 635 nm fluorescence, primary screen (AID 1105).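 Further: score merges emission near 667 nm and signal to noise per printed spot across three slides.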 The settings on record: FSTL3 binding, higher = more signal.
For assay [9], the target named is Dickkopf-related protein 1 (Homo sapiens) (UniProt O94907). Description: small molecules binding DKK1 protein – biochemical, small-molecule microarray, 635 nm fluorescence scan, primary screen (AID 1106).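 Further: score merges emission near 667 nm with signal to noise over three replicate slides.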 The settings on record: higher = more signal.
Sequence of Dickkopf-related protein 1 (Homo sapiens) (O94907 whole entry, looked up): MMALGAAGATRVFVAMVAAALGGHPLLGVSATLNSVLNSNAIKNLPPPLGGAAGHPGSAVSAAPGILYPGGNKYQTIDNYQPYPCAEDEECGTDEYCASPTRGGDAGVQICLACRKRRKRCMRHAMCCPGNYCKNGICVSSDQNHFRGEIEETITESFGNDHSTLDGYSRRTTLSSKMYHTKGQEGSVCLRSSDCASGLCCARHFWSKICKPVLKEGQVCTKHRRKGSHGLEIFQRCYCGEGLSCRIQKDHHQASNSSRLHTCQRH
Assay [10] relates to Inhibin beta A chain (activin A). The assay is described as follows: small molecules binding activin A – biochemical, small-molecule microarray, 635 nm fluorescence scan, primary screen (AID 1107).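 Further: mouse activin A protein probed at 4.33 µg/mL on printed slides; score merges bound-protein fluorescence near 667 nm with spot signal-to-noise.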 Particulars: INHBA, higher = more signal.
For assay [11], the system named is Human papillomavirus type 1a protein E7 (residues 44-93). Description: small molecules binding HPV E7 44-93 – biochemical, small-molecule microarray, residues 44-93, 635 nm fluorescence, primary screen (AID 1108).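 Further: E7 fragment applied at 1 µg/mL in TBST for 1 h at 4 C; score combines spot fluorescence with its signal to noise ratio.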 The settings on record: fluorescence 635 nm, higher = more signal.
Assay [12] in a line: hepatitis C replication reporter changes, two-sided – Huh7 cells, luciferase reporter, HCV replication inhibitor project, primary screen (AID 1109).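 Further: huh7 hepatoma cells harbouring a luciferase neomycin HCV replicon reporter; luciferase luminescence as measure of HCV replicon replication; test concentration not given here.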 The settings on record: Huh7 HCV replicon luciferase reporter, 48 h; higher = more signal. (Reporter assays use an easily measured gene product as a stand-in for the process of interest.)
The target in assay [13] is Left-right determination factor 2 (Homo sapiens) (UniProt O00292). Description: small molecules binding LEFTY2 protein – biochemical, small-molecule microarray, 635 nm fluorescence scan, primary screen (AID 1110). The settings on record: higher = more signal.
Sequence of Left-right determination factor 2 (Homo sapiens) (O00292 whole entry, looked up): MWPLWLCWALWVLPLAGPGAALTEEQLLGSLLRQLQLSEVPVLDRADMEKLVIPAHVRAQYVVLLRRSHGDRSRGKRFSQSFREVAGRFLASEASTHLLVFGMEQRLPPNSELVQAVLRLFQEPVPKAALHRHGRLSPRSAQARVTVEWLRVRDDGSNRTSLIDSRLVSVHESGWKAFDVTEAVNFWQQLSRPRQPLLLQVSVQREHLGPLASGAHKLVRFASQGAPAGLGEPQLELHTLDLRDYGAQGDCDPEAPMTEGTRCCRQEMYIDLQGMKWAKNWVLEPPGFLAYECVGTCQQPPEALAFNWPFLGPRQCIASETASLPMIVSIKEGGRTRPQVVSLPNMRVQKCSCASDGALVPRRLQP
Assay [14] deals with Calmodulin-1 (Homo sapiens) (UniProt P0DP23). The assay is described as follows: small molecules binding calmodulin-1 with EGTA – biochemical, small-molecule microarray, Cy5-labelled CALM1, profiling panel (AID 1111).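 Further: labelled calmodulin applied in Tris saline Tween buffer holding calcium plus EGTA and DTT.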 The settings on record: Cy5-CALM1 binding fluorescence, higher = more signal.
The target is the same in assay [15]. The assay is described as follows: small molecules binding Ca-loaded calmodulin-1 – biochemical, small-molecule microarray, Cy5-labelled CALM1, plus calcium, artefact control for SMM control-protein annotation, profiling panel (AID 1112).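 Further: score merges spot fluorescence with signal to noise from triplicate slides.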 Particulars: Cy5-CALM1 binding fluorescence, higher = more signal.
Assay [16] is described as follows: probe aWnt5a binding to arrayed compounds – biochemical, biotinylated probe, 635/667 nm fluorescence, primary screen (AID 1113).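 Further: score merges 667 nm fluorescence intensity with signal-to-noise per printed feature.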 Particulars: small-molecule microarray, higher = more signal.
Assay [17] can be described thus: probe aShh binding to arrayed compounds – biochemical, biotinylated probe, 635/667 nm fluorescence, primary screen (AID 1114).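 Further: probe is biotin-labelled aShh protein from a stem cell growth factor screen; measures binding of labelled protein to compounds printed on the slide; score merges feature fluorescence at 667 nm with signal-to-noise.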 The settings on record: small-molecule microarray, higher = more signal.
Assay [18] is described as follows: probe aNog binding to arrayed compounds – biochemical, biotinylated probe, 635/667 nm fluorescence, primary screen (AID 1115).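 Further: probe is biotinylated aNog protein used at 0.15 µg/mL for 1 h at 4 C; z-score combines 667 nm fluorescence of each spot with its signal to noise.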 Particulars: small-molecule microarray, higher = more signal.
The target in assay [19] is Torsin-1A-interacting protein 1 (Homo sapiens) (UniProt Q5JTV8). The assay is described as follows: compound microarray binding of lysate hLAP1 – cell lysate, small-molecule microarray, COS7 lysate, 635/667 nm fluorescence, primary screen (AID 1116). The settings on record: 635 nm fluorescence, higher = more signal.
Sequence of Torsin-1A-interacting protein 1 (Homo sapiens) (Q5JTV8 whole entry, looked up): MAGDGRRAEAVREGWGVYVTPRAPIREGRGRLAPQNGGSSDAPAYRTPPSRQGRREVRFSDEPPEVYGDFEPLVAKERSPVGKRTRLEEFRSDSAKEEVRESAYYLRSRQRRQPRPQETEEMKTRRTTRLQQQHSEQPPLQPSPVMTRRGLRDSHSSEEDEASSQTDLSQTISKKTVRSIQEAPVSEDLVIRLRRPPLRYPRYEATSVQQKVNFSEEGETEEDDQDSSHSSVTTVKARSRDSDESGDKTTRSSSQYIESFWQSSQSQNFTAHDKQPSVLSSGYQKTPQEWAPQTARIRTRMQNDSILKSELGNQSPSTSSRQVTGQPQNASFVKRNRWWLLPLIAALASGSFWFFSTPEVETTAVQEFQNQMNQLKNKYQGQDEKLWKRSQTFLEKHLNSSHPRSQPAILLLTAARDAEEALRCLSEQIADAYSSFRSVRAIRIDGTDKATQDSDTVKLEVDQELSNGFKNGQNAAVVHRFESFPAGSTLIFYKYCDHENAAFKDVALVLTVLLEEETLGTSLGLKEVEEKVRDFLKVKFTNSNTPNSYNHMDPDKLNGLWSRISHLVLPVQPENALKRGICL
Assay [20] addresses Alpha-bungarotoxin (Bungarus multicinctus) (UniProt P60615). The assay is described as follows: compounds binding labelled alpha-BTX control protein – biochemical, small-molecule microarray, Alexa647 label, 635/667 nm fluorescence, artefact control for SMM control protein annotation, profiling panel (AID 1117). Particulars: alpha-BTX-A647 binding fluorescence, higher = more signal.

Sequence of Fibroblast growth factor 10 (Homo sapiens) (O15520 whole entry, looked up): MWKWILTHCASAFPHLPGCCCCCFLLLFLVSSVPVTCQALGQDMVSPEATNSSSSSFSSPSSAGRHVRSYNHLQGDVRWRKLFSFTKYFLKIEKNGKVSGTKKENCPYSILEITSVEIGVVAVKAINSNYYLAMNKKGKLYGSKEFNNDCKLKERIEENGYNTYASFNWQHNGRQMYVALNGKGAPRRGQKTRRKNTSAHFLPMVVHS
Sequence of Alpha-bungarotoxin (Bungarus multicinctus) (P60615 whole entry, looked up): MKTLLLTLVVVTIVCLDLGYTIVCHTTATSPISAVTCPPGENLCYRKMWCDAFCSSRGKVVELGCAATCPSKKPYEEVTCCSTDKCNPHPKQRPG
Sequence of Follistatin-related protein 3 (Homo sapiens) (O95633 whole entry, looked up): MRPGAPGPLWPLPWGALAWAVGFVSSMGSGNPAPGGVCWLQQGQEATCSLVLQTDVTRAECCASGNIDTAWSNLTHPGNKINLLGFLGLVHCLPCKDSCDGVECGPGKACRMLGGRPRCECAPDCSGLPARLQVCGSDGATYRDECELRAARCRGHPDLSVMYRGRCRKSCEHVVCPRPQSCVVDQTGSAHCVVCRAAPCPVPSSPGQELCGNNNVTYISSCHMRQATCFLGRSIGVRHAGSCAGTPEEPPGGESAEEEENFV

Turning to `C=CC[C@@]1(C(=O)NCc2ccccc2)N=C(c2ccc(OCCCO)cc2)O[C@@H]1c1ccccc1N=[N+]=[N-]`, the composite z-score in [1] is 0.888; in assay [2] it was 0.925; in [3], 1.02; in assay [5], 1.22; in assay [6] it was -0.119; in assay [7], -0.104. The composite z-score in assay [8] was 0.751; in assay [9], -0.295; in assay [10] it was 0.817; in assay [11], 1.25; in assay [13] it was -0.258; in assay [14], 1.17. In addition, the composite z-score was 0.399 in [15]; 0.0839 in assay [16]; 0.171 in assay [17]; 1.74 in assay [18]; 1.44 in assay [19]; 1.82 in assay [20]. Besides, the results for the z-score in assay [4] and in assay [12] were -1.35 (inactive) and -0.874, respectively.

With `COCCOC(=O)N1C(=O)[C@@]2(c3cc(C#CC4=CCCCC4)ccc31)[C@H](C(=O)N1CCc3cc(OC)c(OC)cc3C1)[C@H]1C(=O)O[C@H](c3ccccc3)[C@H](c3ccccc3)N1[C@@H]2c1ccc(OCCO)cc1`, the composite z-score is 0.563 in assay [1]; 0.0129 in assay [2]; -0.134 in [3]; 1.3 in assay [5]; 1.3 in assay [6]; 0.649 in assay [7]. Also, the composite z-score came to 1.03 in assay [8]; 0.8 in [9]; 0.706 in [10]; 1.07 in assay [11]; 0.744 in assay [13]; 0.526 in assay [14]. Further, the composite z-score in [15] is 0.269; in [16], 0.048; in assay [17], -0.428; in assay [18] it was 0.575; in assay [19] it was 0.929; in assay [20], 1.07. Besides, the z-score was 0.342 (inactive) in assay [4] and -0.44 in assay [12].

Regarding `COCCOC(=O)N1C(=O)[C@@]2(c3cc(C#CC4=CCCCC4)ccc31)[C@H](C(=O)Nc1nc3ccccc3s1)[C@H]1C(=O)O[C@H](c3ccccc3)[C@H](c3ccccc3)N1[C@@H]2c1ccccc1OCCO`, the composite z-score in assay [1] amounted to 0.966; in [2], 0.756; in assay [3], 0.4; in [5] it was 1.33; in [6], 1.29; in assay [7] it was 0.765. For the same compound, the composite z-score in [8] is 1.41; in [9], 0.785; in assay [10] it was 1.3; in [11], 1.42; in [13], 0.938; in assay [14], 0.738. In addition, the composite z-score was determined as 0.417 in [15]; 0.332 in assay [16]; 0.126 in assay [17]; 1.21 in assay [18]; 0.512 in assay [19]; 0.858 in assay [20]. Moreover, the figures for the z-score in assay [4] and in assay [12] were -0.823 (inactive) and -1.66, respectively.

Take `C=C(COC)/C(=C/C[C@H](OC(=O)c1ccncc1)c1ccc(OCCO)cc1)c1cnc2ccccc2c1`: the composite z-score in [1] was 1.24; in assay [2] it was 0.159; in [3], -0.106; in assay [5] it was 1.36; in [6] it was 1.07; in assay [7], 1.26. Also, the composite z-score amounted to 1.55 in assay [8]; 1.01 in assay [9]; 1.61 in [10]; 1.46 in assay [11]; 1.07 in assay [13]; 0.447 in assay [14]. Also, the composite z-score in assay [15] was -0.669; in assay [16], 0.0328; in assay [17], 0.171; in [18], -0.456; in [19] it was 0.78; in [20], 2.8. Further, the z-score in [4] was -1.02 (inactive); in assay [12], -1.63.

For the compound `CCOC(=O)C[C@H]1[C@H](OC(=O)Cc2ccc3c(c2)OCO3)[C@@H](NC(=O)c2ccc(-c3ccccc3)cc2)c2cc(OCCCO)ccc2N1C(=O)c1ccc2ccccc2n1`, the composite z-score in assay [1] was -0.0119; in assay [2] it was -0.319; in assay [3], -0.486; in [5], 0.556; in [6], 0.28; in assay [7], 0.468. Also, the composite z-score was 0.321 in assay [8]; 0.434 in assay [9]; -0.0169 in assay [10]; 0.226 in assay [11]; 0.445 in [13]; 0.284 in assay [14]. Moreover, the composite z-score is -0.788 in assay [15]; -0.0828 in assay [16]; -0.146 in assay [17]; -0.261 in assay [18]; 0.142 in assay [19]; 0.0797 in assay [20]. The values for the z-score in assay [4] and in assay [12] were -2.82 (inactive) and -1.37, respectively.

Take `CC(C)(C)C(=O)N[C@@H](c1ccc(Cl)cc1)[C@]1(C)C[C@H]1C1CCCCC1`: the composite z-score in assay [1] is 0.705; in [2] it was 0.701; in assay [3] it was 0.933; in [5], 0.521; in assay [6], 1.28; in assay [7] it was -0.19. Further, the composite z-score is 0.233 in assay [8]; 0.0399 in assay [9]; 0.998 in [10]; 1.19 in assay [11]; -0.487 in [13]; 1.27 in assay [14]. The composite z-score in [15] turned out to be 1.1; in assay [16], 0.197; in [17], 0.838; in assay [18], 2.13; in [19], 1.94; in [20], 2.02. In addition, the z-score in [4] was -0.455 (inactive); in [12] it was -0.409.
